Autofluor counter = flagged as autofluorescent in microsphere protease counterscreen | actives 3.1% (n = 360,000) | AID 624483 | fluorescence intensity (test concentration not listed) | compound autofluorescence counterscreen, microsphere flow cytometry; active compounds read high; in the data active = fluorescence intensity above about 16000; inconclusive = no clear call, values can overlap the other calls
BoNT-F LC inh = inhibitors of Botulinum neurotoxin F light chain protease | actives 0.22% (n = 360,000) | Multiplex microsphere protease cleavage assay, flow cytometry | inhibition, % at 10 µM; in the data active = inhibition above about 35%, passing the limit was not always enough; inconclusive = no clear call, values can overlap the other calls; note: plate controls were buffer without enzyme for full effect and enzyme alone for no effect
SSB-PriA inh = inhibitors of Klebsiella pneumoniae PriA binding to SSB C-terminal tail. inhibition, % at 33 µM. actives 0.6% (n = 430,000). AlphaScreen SSBct-PriA binding, biotinylated peptide; in the data active = inhibition mostly above about 37%, no sharp cut-off; inactive = mostly below about 20%;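 note: plate controls were negative control peptide for no effect and reference peptide for full effect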
BoNT A protease = inhibitors of Botulinum neurotoxin A light chain protease; actives 0.17% (n = 360,000); AID 588499; multiplex microsphere protease substrate cleavage, flow cytometry; inhibition, % at 10 µM; note: plate controls were buffer without enzyme for full effect and enzyme alone for no effect
Anthrax LF prot = inhibitors of Bacillus anthracis lethal factor protease | multiplex microsphere protease cleavage assay, LF | inhibition, % at 10 µM | actives 0.12% (n = 360,000); note: plate controls were buffer without enzyme for full effect and enzyme alone for no effect
Target sequence (P15917 whole entry, looked up): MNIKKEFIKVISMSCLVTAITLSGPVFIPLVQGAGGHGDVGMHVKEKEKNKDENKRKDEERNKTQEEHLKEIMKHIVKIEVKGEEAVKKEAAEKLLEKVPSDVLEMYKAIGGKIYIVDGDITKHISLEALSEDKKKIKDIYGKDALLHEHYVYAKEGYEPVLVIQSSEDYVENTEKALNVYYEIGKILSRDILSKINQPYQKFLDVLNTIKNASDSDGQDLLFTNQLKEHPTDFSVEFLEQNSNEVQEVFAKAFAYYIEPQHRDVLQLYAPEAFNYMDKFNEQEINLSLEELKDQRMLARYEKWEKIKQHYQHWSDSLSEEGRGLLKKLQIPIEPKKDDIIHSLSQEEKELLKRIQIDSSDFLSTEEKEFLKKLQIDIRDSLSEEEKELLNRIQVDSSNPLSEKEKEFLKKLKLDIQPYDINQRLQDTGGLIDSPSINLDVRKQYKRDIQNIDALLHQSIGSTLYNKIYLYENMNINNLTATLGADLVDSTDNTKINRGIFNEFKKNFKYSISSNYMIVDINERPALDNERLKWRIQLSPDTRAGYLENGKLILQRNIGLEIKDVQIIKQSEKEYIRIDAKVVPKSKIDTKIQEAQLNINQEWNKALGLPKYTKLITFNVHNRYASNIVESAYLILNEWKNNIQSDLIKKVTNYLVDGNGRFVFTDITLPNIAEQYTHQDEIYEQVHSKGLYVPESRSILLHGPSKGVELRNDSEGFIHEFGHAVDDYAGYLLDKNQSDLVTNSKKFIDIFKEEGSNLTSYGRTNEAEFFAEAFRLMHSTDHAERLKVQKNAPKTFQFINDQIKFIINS
* hit, by the source's call. A selection: hits, their analogues and other compounds. The true share with any hit is near 3.1%. Cut-off read from the data, not from the text of the source, unless noted: active = inhibition above about 30%; inconclusive = no clear call, values can overlap the other calls; inactive = below that.

What do the screens show for `Cc1cc(C(=O)Nc2nc(-c3ccccn3)cs2)on1`?
SSB-PriA inh: 94*

What do the screens show for `O=C(c1ccc2c(c1)OCCO2)C1CCN(S(=O)(=O)c2ccccc2F)CC1`?
Autofluor counter: 23887*; BoNT-F LC inh: -1; SSB-PriA inh: -18; BoNT A protease: inconclusive; Anthrax LF prot: -7

What do the screens show for `COc1cc(S(=O)(=O)N2CCN(c3ccccc3F)CC2)ccc1Cl`?
Autofluor counter: 20773*; BoNT-F LC inh: -3; SSB-PriA inh: -3; BoNT A protease: -1; Anthrax LF prot: -3

Results for CCOC(=O)N1CCN(C(c2ccccc2F)c2sc3nc(-c4ccco4)nn3c2O)CC1 (configuration not stated) ?
SSB-PriA inh: 8

What do the screens show for `Cc1ccc(CN2CCSc3ccc(C(=O)N4CCN(c5ncccn5)CC4)cc32)cc1`?
Autofluor counter: 22029*; BoNT-F LC inh: 1; SSB-PriA inh: -3; BoNT A protease: 1; Anthrax LF prot: 2

Results for CCNC(=S)NN=Cc1ccc(OCC(=O)Nc2ccc(C)cc2)cc1 ?
SSB-PriA inh: -4

How did O=C1C2C3C=CC(C2C(=O)N1CCCO)C1C2C(=O)N(CCCO)C(=O)C2C31 (configuration not stated) do in these assays?
Autofluor counter: 21305*; BoNT-F LC inh: -2; SSB-PriA inh: -22; BoNT A protease: -3; Anthrax LF prot: 1

How did Cc1ccccc1Cn1c(CCO)nc2ccccc21 do in these assays?
SSB-PriA inh: -16

How did CNC(=O)Cc1ccc(NC(=O)c2ccc(Br)o2)cc1 do in these assays?
SSB-PriA inh: -9

Results for O=C(CCCN1C(=O)c2ccccc2C1=O)Nc1ccc(S(=O)(=O)N2CCCCC2)cc1 ?
Autofluor counter: 11121; BoNT-F LC inh: -14; SSB-PriA inh: -24; BoNT A protease: 0; Anthrax LF prot: 0

What do the screens show for `Cc1ccccc1N(CC(=O)NCC1CCCO1)C(=O)C1(C)CC(=O)N=C2C=CC=CN21` (configuration not stated)?
Autofluor counter: 23341*; BoNT-F LC inh: 0; SSB-PriA inh: -1; BoNT A protease: 0; Anthrax LF prot: -2

Results for Cc1cc2c(c(=O)n1CCN(C)C)C(c1ccc(Br)cc1)C(C#N)=C(N)O2 (configuration not stated) ?
Autofluor counter: 3269; BoNT-F LC inh: 2; SSB-PriA inh: -5; BoNT A protease: 0; Anthrax LF prot: -2

How did CN(C)S(=O)(=O)c1ccc(C(O)=C2C(=O)C(=O)N(Cc3cccnc3)C2c2ccco2)cc1 (configuration not stated) do in these assays?
SSB-PriA inh: -9

What do the screens show for `O=C(Nc1nnc(-c2ccc(Br)s2)o1)c1ccc(F)cc1`?
SSB-PriA inh: 2

Results for COc1ccc(-c2cc3ccccc3oc2=O)cc1NC(=O)c1ccc([N+](=O)[O-])o1 ?
Autofluor counter: 23372*; BoNT-F LC inh: 1; SSB-PriA inh: 1; BoNT A protease: 0; Anthrax LF prot: 1

Results for Cc1ccc(-c2nc(CSCC(=O)NCCCN3CCOCC3)c(C)o2)cc1 ?
Autofluor counter: 9573; BoNT-F LC inh: -5; SSB-PriA inh: -15; BoNT A protease: 1; Anthrax LF prot: 4

What do the screens show for `COc1ccc(S(=O)(=O)N2CCC(NC(=O)Nc3ccc(C)cc3)CC2)cc1`?
Autofluor counter: 20464*; BoNT-F LC inh: 5; SSB-PriA inh: -5; BoNT A protease: inconclusive; Anthrax LF prot: -6

Results for Cc1cc(C)n(CC(=O)Nc2ccc(Br)cc2)c(=O)c1-c1nc(-c2ccccc2)no1 ?
SSB-PriA inh: -1

Results for O=C(Nc1ccc(Cl)cc1)N1CCCC1 ?
Autofluor counter: 22686*; BoNT-F LC inh: -3; SSB-PriA inh: -21; BoNT A protease: 0; Anthrax LF prot: -7

Results for Cc1ccc(NC(=O)c2cc(-c3ccccc3)nc3ccccc23)c(C(=O)c2ccccc2)c1 ?
SSB-PriA inh: 3

What do the screens show for `Cc1ccc(S(=O)(=O)C(C#N)c2nc3ccccc3nc2N2CC(C)OC(C)C2)cc1C` (configuration not stated)?
Autofluor counter: 17403*; BoNT-F LC inh: -4; SSB-PriA inh: -17; BoNT A protease: 0; Anthrax LF prot: 3

How did Cc1cc(NC(=O)CSc2nnc(CNc3cccc(C(F)(F)F)c3)n2Cc2ccco2)no1 do in these assays?
Autofluor counter: 17703*; BoNT-F LC inh: -6; SSB-PriA inh: -3; BoNT A protease: -3; Anthrax LF prot: -4

Results for O=C(NC(=S)Nc1ccccc1N1CCCC1)c1ccccc1[N+](=O)[O-] ?
Autofluor counter: 2576; BoNT-F LC inh: -6; SSB-PriA inh: 57*; BoNT A protease: -1; Anthrax LF prot: -2

How did CS(=O)(=O)c1ccc(CCC(=O)N2CCC(c3cccs3)CC2)cc1 do in these assays?
SSB-PriA inh: -7

Screening results: PubChem, several laboratories
